# Laboratory results reported in article PMC11062922 (Nature Chemical Biology, 2023).
# Like-named read-outs stand apart in the source and are kept apart here.
# Key:
# [1] = tested on: AAK1; design: species or system human, MV4-11 + K-562 + COLO205 + SK-N-BE2 + OVCAR-8; conditions: read-out: apparent Kd, n = 1
# [2] = tested on: BMP2K; design: species or system human, MV4-11 + K-562 + COLO205 + SK-N-BE2 + OVCAR-8; conditions: read-out: apparent Kd, n = 1
# [3] = tested on: CDKL5; design: species or system human, MV4-11 + K-562 + COLO205 + SK-N-BE2 + OVCAR-8; conditions: read-out: apparent Kd; compound concentrations: 100 nM and 1000 nM (sheet 'Samples'), CATDS: 4.3388944669180397E-2; n = 1
# [4] = tested on: CLK1; design: species or system human, MV4-11 + K-562 + COLO205 + SK-N-BE2 + OVCAR-8; conditions: read-out: apparent Kd, n = 1
# [5] = tested on: CLK4; design: species or system human, MV4-11 + K-562 + COLO205 + SK-N-BE2 + OVCAR-8; conditions: read-out: apparent Kd, n = 1
# [6] = tested on: DYRK1A; design: species or system human, MV4-11 + K-562 + COLO205 + SK-N-BE2 + OVCAR-8; conditions: read-out: apparent Kd, compound concentrations: 100 nM and 1000 nM (sheet 'Samples'), n = 1
# [7] = tested on: FLT3; design: species or system human, MV4-11 + K-562 + COLO205 + SK-N-BE2 + OVCAR-8; conditions: read-out: apparent Kd, compound concentrations: 100 nM and 1000 nM (sheet 'Samples'), n = 1
# [8] = tested on: FLT4; design: species or system human, MV4-11 + K-562 + COLO205 + SK-N-BE2 + OVCAR-8; conditions: read-out: apparent Kd; compound concentrations: 100 nM and 1000 nM (sheet 'Samples'), CATDS: 1.8307563949858899E-2; n = 1
# [9] = tested on: GSK3A; design: species or system human, MV4-11 + K-562 + COLO205 + SK-N-BE2 + OVCAR-8; conditions: read-out: apparent Kd; compound concentrations: 100 nM and 1000 nM (sheet 'Samples'), CATDS: 2.1356053852556199E-2; n = 1
# [10] = tested on: GSK3B; design: species or system human, MV4-11 + K-562 + COLO205 + SK-N-BE2 + OVCAR-8; conditions: read-out: apparent Kd; compound concentrations: 100 nM and 1000 nM (sheet 'Samples'), CATDS: 3.2546275447974102E-2; n = 1
# [11] = tested on: NUAK1; design: species or system human, MV4-11 + K-562 + COLO205 + SK-N-BE2 + OVCAR-8; conditions: read-out: apparent Kd; compound concentrations: 100 nM and 1000 nM (sheet 'Samples'), CATDS: 5.2338687670537398E-2; n = 1
# [12] = tested on: PAK4; design: species or system human, MV4-11 + K-562 + COLO205 + SK-N-BE2 + OVCAR-8; conditions: read-out: apparent Kd; compound concentrations: 100 nM and 1000 nM (sheet 'Samples'), CATDS: 2.0251882597793001E-2; n = 1
# [13] = biological target: Q6ZSR9 (human, UniProt Q6ZSR9); design: species or system MV4-11 + K-562 + COLO205 + SK-N-BE2 + OVCAR-8; conditions: read-out: apparent Kd, n = 1
# Sequence of Q6ZSR9 (Q6ZSR9 whole entry, looked up): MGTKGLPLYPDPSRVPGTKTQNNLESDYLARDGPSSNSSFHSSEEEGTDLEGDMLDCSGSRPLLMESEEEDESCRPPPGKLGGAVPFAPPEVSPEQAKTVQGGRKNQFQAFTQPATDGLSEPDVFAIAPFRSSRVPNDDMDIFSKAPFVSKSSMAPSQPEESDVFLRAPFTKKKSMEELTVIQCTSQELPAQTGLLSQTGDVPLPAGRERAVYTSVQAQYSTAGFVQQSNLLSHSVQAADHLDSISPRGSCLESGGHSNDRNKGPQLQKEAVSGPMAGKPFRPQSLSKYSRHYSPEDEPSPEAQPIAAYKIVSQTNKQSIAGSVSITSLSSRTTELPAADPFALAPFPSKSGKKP
# [14] = tested on: CSNK2A1;CSNK2A3; design: species or system human, MV4-11 + K-562 + COLO205 + SK-N-BE2 + OVCAR-8; conditions: read-out: apparent Kd, n = 1
# [15] = tested on: CSNK2A2; design: species or system human, MV4-11 + K-562 + COLO205 + SK-N-BE2 + OVCAR-8; conditions: read-out: apparent Kd, n = 1
# [16] = tested on: GAK; design: species or system human, MV4-11 + K-562 + COLO205 + SK-N-BE2 + OVCAR-8; conditions: read-out: apparent Kd; compound concentrations:100 nM and 1000 nM (sheet 'Samples'); n = 1
# [17] = tested on: MELK; design: species or system human, MV4-11 + K-562 + COLO205 + SK-N-BE2 + OVCAR-8; conditions: read-out: apparent Kd; compound concentrations:100 nM and 1000 nM (sheet 'Samples'); n = 1
# [18] = tested on: PRKD2; design: species or system human, MV4-11 + K-562 + COLO205 + SK-N-BE2 + OVCAR-8; conditions: read-out: apparent Kd; compound concentrations:100 nM and 1000 nM (sheet 'Samples'); n = 1
# [19] = compound concentrations:100 nM and 1000 nM (sheet 'Samples')
structure (smiles),measurement,setting,value
COc1cc(Nc2nccc(-c3cnn4ncccc34)n2)cc(OC)c1 [GW801372X],potency estimated from few doses,"[1]; compound concentrations: 100 nM and 1000 nM (sheet 'Samples'), CATDS: 3.8573145954119099E-2",184 nM
same,potency estimated from few doses,"[2]; compound concentrations: 100 nM and 1000 nM (sheet 'Samples'), CATDS: 1.7916348880173499E-2",1820 nM
same,potency estimated from few doses,[3],141 nM
same,potency estimated from few doses,"[4]; compound concentrations: 100 nM and 1000 nM (sheet 'Samples'), CATDS: 0.124159144382542",18.2 nM
same,potency estimated from few doses,"[5]; compound concentrations: 100 nM and 1000 nM (sheet 'Samples'), CATDS: 0.10081286200227101",26.6 nM
same,potency estimated from few doses,[6]; CATDS: 3.9916528669642001E-2,170 nM
same,potency estimated from few doses,[7]; CATDS: 0.110722345436643,22.4 nM
same,potency estimated from few doses,[8],1650 nM
same,potency estimated from few doses,[9],929 nM
same,potency estimated from few doses,[10],277 nM
same,potency estimated from few doses,[11],94.5 nM
same,potency estimated from few doses,[12],1120 nM
same,potency estimated from few doses,"[13]; compound concentrations: 100 nM and 1000 nM (sheet 'Samples'), CATDS: 3.9611085380352497E-2",173 nM
O=C1N=C(NCCCc2ccccc2)S/C1=C\c1ccc2ncccc2c1 [RO4493941-000],potency estimated from few doses,"[1]; compound concentrations: 100 nM and 1000 nM (sheet 'Samples'), CATDS: 6.7611203009870793E-2",1120 nM
same,potency estimated from few doses,"[4]; compound concentrations: 100 nM and 1000 nM (sheet 'Samples'), CATDS: 8.49411754848379E-2",528 nM
same,potency estimated from few doses,"[5]; compound concentrations: 100 nM and 1000 nM (sheet 'Samples'), CATDS: 0.15877377246004401",105 nM
same,potency estimated from few doses,"[14]; compound concentrations: 100 nM and 1000 nM (sheet 'Samples'), CATDS: 0.35522502931524602",22 nM
same,potency estimated from few doses,"[15]; compound concentrations: 100 nM and 1000 nM (sheet 'Samples'), CATDS: 0.347313618598384",22.8 nM
same,potency estimated from few doses,[6]; CATDS: 6.8092992761352805E-2,1090 nM
same,potency estimated from few doses,[7]; CATDS: 7.0899563785954994E-2,945 nM
same,potency estimated from few doses,"[13]; compound concentrations: 100 nM and 1000 nM (sheet 'Samples'), CATDS: 7.1931032695021699E-2",898 nM
COc1ccc(-c2cc3c(N)ncnc3o2)cc1 [GW642138X],potency estimated from few doses,"[1]; compound concentrations: 100 nM and 1000 nM (sheet 'Samples'), CATDS: 9.3740609603759906E-2",2100 nM
CN(C)CC(O)COc1ccc(Nc2nccc(-c3cnn4nc(N5CCOCC5)ccc34)n2)cc1 (centres unmarked) [GW767488X],potency estimated from few doses,[1]; [19],23.6 nM
same,potency estimated from few doses,[2]; [19],180 nM
same,potency estimated from few doses,[4]; [19],54.1 nM
same,potency estimated from few doses,[5]; [19],34.2 nM
same,potency estimated from few doses,[14]; [19],105 nM
same,potency estimated from few doses,[15]; [19],57.1 nM
same,potency estimated from few doses,[16],378 nM
same,potency estimated from few doses,[17],1490 nM
same,potency estimated from few doses,[18],28.7 nM
same,potency estimated from few doses,[13]; [19],29.6 nM
COc1cc(Nc2nccc(N3CCC(NC(=O)c4cccc(NC(C)=O)c4)C3)n2)cc(OC)c1OC (centres unmarked) [GSK1379754A],potency estimated from few doses,"[1]; compound concentrations: 100 nM and 1000 nM (sheet 'Samples'), CATDS: 0.175205708840038",410 nM
same,potency estimated from few doses,"[13]; compound concentrations: 100 nM and 1000 nM (sheet 'Samples'), CATDS: 0.171045295105965",426 nM
NC(=O)c1cc(-c2ccccc2)cc2c(C3CCNCC3)c[nH]c12 [GSK301362A],potency estimated from few doses,[1]; [19],1980 nM
